This is one part of the list. Results filed as inconclusive are left out. Values without a mark were called inactive. The source made the active and inactive calls. Calls come from the whole dose curve; as a rule, active = well fitted cell-killing curve with a large enough effect; inconclusive = small, poorly fitted or top-dose-only effect, or effect the other way; inactive = no such curve, though single readings can be large or run the other way.
assay: qHTS for Inhibitors of the vitamin D receptor (VDR): Hit Validation using a Cytotoxicity Assay (AID 602204); conditions: cytotoxicity counter-screen, cell viability; series mostly up to 48.3 µM; activity change, negative = cytotoxicity: at the top concentration; note: nearly all actives have a fitted effect of over 75% in size;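 for Potency: cells co-treated with VDR agonist LG190178 at 300 nM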
Excerpt: The vitamin D receptor (VDR) is a ligand-activated transcription factor and is partially responsible for the regulation of the endocrine system. This includes the transcriptional regulation of genes involved in the production of the parathyroid hormone (PTH) and the regulation of the blood calcium level. High levels of PHT can cause hypercalcemia in the case of primary and tertiary hyperparathyroidism. The VDR-mediated gene regulation, activated by its ligand 1,25-dihydroxyvitamin D3 (1,25-(OH)2D3), is governed by the recruitment of coactivators. Our hypothesis is that small molecules, with the ability to inhibit the interaction between VDR and certain coactivators, are able to selectively modulate VDR-mediated transcription. Our long term objective is the application these VDR-coactivator inhibitors to study the role of VDR-coactivator binding for specific VDR regulated genes. Ultimately, these molecules can be developed into new treatments for hypercalcemic hyperparathyroidism. No small molecule or non-peptide inhibitors are known for the VDR-coactivator interaction.
In a collaboration between the University of Wisconsin, Milwaukee and the NIH Chemical Genomics Center (NCGC) a HTS-compatible enzymatic assay was developed. The assay uses fluorescence polarization as its read-out to measure the inhibition between VDR and coregulator peptide SRC2-3 exerted by small molecules. This assay was used to screen the NIH Molecular Libraries Small Molecule Repository (MLSMR). Cytotoxicity caused by screening compounds is a major concern for cell-based assays. This assay quantifies the amount of ATP generated by living cells and compounds that are active in this assay are undesirable for the project due to cytotoxicity. High concentrations of cycloheximide (protein synthesis inhibitor) and DMSO were used as positive and negative control, respectively.
NIH Chemical Genomics Center [NCGC]
NIH Molecular Libraries Probe Centers Network [MLPCN]
Assay Submitter (PI): Alexander Arnold, University of Wilwaukee
Plate: 384 white, solid bottom, tissue culture treated
Step 1: Plate 20,000 cell per well (32 uL)
Step 2: 4 hours incubation
Step 3: Add screening compounds
Step 5: 18 hour incubation
Step 6: Add Cell-Titer Glo (25 uL)
Step 7: 30 minutes incubation
Step 8: Read luminescence
Potency is the fitted concentration of half-maximal effect.

| Compound | activity change, negative = cytotoxicity | Potency |
| --- | --- | --- |
| c1ccc2c(C[n+]3csc4ccccc43)cccc2c1 | 0.478% | – |
| CC(=O)N1CC[n+]2c(-c3ccc([N+](=O)[O-])cc3)csc21 | 23.8% | – |
| O=[N+]([O-])/C=C/c1ccc2c(ccn2Cc2ccccc2)c1 | – | 9.2 µM (active) |
| Cc1cc(C)nc(S/C=C/C(=O)c2ccccc2)n1 | – | 23.8 µM (active) |
| Cc1cccc([C@H]2[C@@H]3C=CC[C@@H](C)[C@@H]3C(=O)N2Cc2ccccc2)c1 | – | 23.8 µM (active) |
| C[C@@H](NC(=O)OC(C)(C)C)c1nnc(S(=O)(=O)Cc2ccccc2)o1 | 9.4% | – |
| CCCCS(=O)(=O)c1oc(-c2cccs2)nc1S(=O)(=O)c1ccccc1 | – | 9.47 µM (active) |
| COc1ccc(OCc2nnc3n2N=C(c2ccccc2)C(CC(=O)O)S3)cc1 (centres undefined) | 9.43% | – |
| O=c1cc(CO)oc(C(Nc2cccc(C(F)(F)F)c2)c2ccccn2)c1O (centres undefined) | -0.379% | – |
| Cc1nc(-c2ccccc2)sc1C(=O)/C=C/c1ccccc1 | -27.8% | – |
| COc1ccc(CS(=O)/C(Cl)=C(/Cl)C(=O)Nc2ccc(OC)nc2)cc1 (centres undefined) | – | 2.59 µM (active) |
| C=CCOc1ccc(/C=C2/C(=O)ON=C2C)cc1OCC | 5.44% | – |
| Cc1cccc(Oc2c([N+](=O)[O-])c(=O)n(C)c3ccccc23)c1 | -7.37% | – |
| O=C(/C=C/c1ccc(Cl)c([N+](=O)[O-])c1)c1cccnc1 | 1.26% | – |
| Cc1ccc(-c2nc3ccccn3c2Nc2c(C)cccc2C)o1 | -7.48% | – |
| CSc1nnc(NC(=O)c2nc(S(=O)(=O)Cc3ccc(C)cc3)ncc2Cl)s1 | – | 16.4 µM (active) |
| O=C(/C=C/c1ccc(Cl)cc1Cl)c1cccnc1 | 0.284% | – |
| O=C1C=C(c2ccc(Cl)cc2)C(=O)N1Nc1ccccc1 | – | 23.1 µM (active) |
| CCOc1ccc(N(Cc2ccccc2)C(=O)c2nc(S(C)(=O)=O)ncc2Cl)cc1 | – | 16.8 µM (active) |
| O=C(/C=C/c1ccccc1)c1ccccc1O | -29.7% | – |
| Cc1cccc(CS(=O)(=O)c2ncc(Cl)c(C(=O)Nc3ccc(F)cc3)n2)c1 | – | 11.2 µM (active) |
| CCOC(=O)c1sc(=S)n2c1[nH]c(=O)c1ccc(C(=O)OC)cc12 | 17% | – |
| CC1CCN(C(=S)c2ccc(-c3ccc(Cl)cc3Cl)o2)CC1 | -16% | – |
| O=c1[nH]c(/C=C\c2cccc(C(F)(F)F)c2)nc(O)c1[N+](=O)[O-] | 17.3% | – |
